HepG2 tox: kills HepG2 cells in TGF-b inhibitor counter-screen; HepG2 CAGA-GFP viability, ATP luminescence, 18 h; Potency, µM (series often up to 46.1 µM), for the others: top-dose activity change, negative = cytotoxicity, usual class: cytotoxic; actives 0.76% (n = 410,000); AID 588856; further: potency means the concentration at half of the fitted maximal effect
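HepG2 CAGA-GFP cells (1000/well, DMEM with 1% FBS) received compound, then TGF-beta at 500 pg/mL final, and were incubated 18 hours at 37 degrees C. Viability was read by CellTiter-Glo luminescence. Media-only wells were set as complete cell-killing and DMSO as no toxicity.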
TDP1 cell noCPT: qHTS for Inhibitors of human tyrosyl-DNA phosphodiesterase 1 (TDP1): qHTS in cells in absence of CPT. AID 686978, 2013. DT40 Tdp1-/- hTDP1 cells, no CPT, ATP luminescence, 48 h. actives 15% (n = 420,000). Potency, µM (highest dose often 46.2 µM), for the others: top-dose activity change, negative = growth inhibition, most hits filed as inhibitors; further: potency means the concentration at half of the fitted maximal effect; on the % scale 0 is the no-effect control and ±100 the full control effect; nearly all actives have a fitted effect of over 55% in size
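No-CPT arm: Tdp1-/-;hTDP1 DT40 cells (400/well) plus compounds, incubated ≥48 hr at 37 °C. Readout CellTiter-Glo luminescence.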
TGFb SMAD3 inh: inhibitors of TGF-b signaling; HepG2 CAGA-GFP TGF-b/SMAD3 reporter, GFP fluorescence, 18 h; TGF-beta stimulated, 500 pg/mL final; Potency, µM (highest dose often 46.1 µM), inactives show at the top dose activity, negative = inhibition, hits mostly inhibitors; actives 1.2% (n = 410,000); further: potency means the concentration at half of the fitted maximal effect; on the % scale 0 is the no-effect control and ±100 the full control effect; nearly all actives have a fitted effect of over 65% in size
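Read-out: total well GFP (ex488/em500-530) summed from mean per-cell fluorescence. Cells: HEPG2 CAGA-GFP, 1% FBS DMEM, 18 h at 37 degrees C with 500 pg/mL final TGF-beta. Unstimulated wells served as the full-inhibition control; stimulated DMSO wells = 0%.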
ASM inhibitor: blocks human secretory acid sphingomyelinase | actives 0.006% (n = 340,000) | AID 504937 | P17405 | placental ASM, HMU-PC fluorogenic substrate, 60 min | Potency, µM (highest dose often 57.5 µM), inactives show at the highest dose activity change, negative = inhibition, most hits filed as inhibitors; further: potency means the concentration at half of the fitted maximal effect
Target sequence (P17405 47-631 limits assumed): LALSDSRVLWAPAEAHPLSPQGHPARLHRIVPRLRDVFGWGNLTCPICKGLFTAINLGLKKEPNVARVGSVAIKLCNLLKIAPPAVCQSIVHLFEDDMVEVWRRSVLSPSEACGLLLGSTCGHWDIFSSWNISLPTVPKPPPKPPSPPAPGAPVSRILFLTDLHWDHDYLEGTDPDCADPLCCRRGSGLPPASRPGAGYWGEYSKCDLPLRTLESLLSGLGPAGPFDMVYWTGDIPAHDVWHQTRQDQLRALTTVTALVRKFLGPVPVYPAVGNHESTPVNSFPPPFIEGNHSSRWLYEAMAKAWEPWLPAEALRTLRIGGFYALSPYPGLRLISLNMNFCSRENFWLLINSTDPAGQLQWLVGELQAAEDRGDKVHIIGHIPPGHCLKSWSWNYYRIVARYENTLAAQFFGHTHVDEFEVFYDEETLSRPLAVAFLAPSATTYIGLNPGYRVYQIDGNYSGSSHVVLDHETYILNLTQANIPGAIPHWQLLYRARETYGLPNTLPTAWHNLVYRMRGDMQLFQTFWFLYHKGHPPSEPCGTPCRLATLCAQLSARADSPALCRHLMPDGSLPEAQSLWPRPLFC
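qHTS format. ASM enzyme prepared from human placenta hydrolyses the fluorogenic substrate HMU-PC0 (9 uM final) over 60 min at 37 °C after a 10 min compound preincubation.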
IL-1B inflam inh: inflammasome signaling inhibition, IL-1 beta readout. THP-1 LPS/ATP IL-1B secretion, AlphaLISA, 16 h; hits give low values. activity change, % at 57.5 µM. AID 743279. actives 4.7% (n = 360,000); in the data active means activity change below about -50%; inconclusive means mostly about -30% to -49%; further: on the % scale 0 is the no-effect control and ±100 the full control effect
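THP-1 cells pretreated 1 hr with compounds (up to 57.5 uM final), then stimulated with LPS (250 ng/mL final) plus ATP (1.25 mM final); secreted IL-1B measured by AlphaLISA after 16 hr, decreased signal indicating inhibition.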
DT40 TDP1 CPT: growth inhibition of DT40 Tdp1-/-;hTDP1 cells with camptothecin (screen for TDP1 inhibitors) | chicken DT40 Tdp1-/-;hTDP1 cells + 20 nM CPT, ATP luminescence, 48 h | Potency, µM (top dose mostly 46.2 µM), for the others: at the top dose activity change, negative = growth inhibition, hits mostly inhibitors | actives 12% (n = 420,000) | AID 686979; further: potency means the concentration at half of the fitted maximal effect; on the % scale 0 is the no-effect control and ±100 the full control effect; nearly all actives have a fitted effect of over 55% in size
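Cell growth measured by CellTiter-Glo luminescence after a minimum 48 h, 37 C compound exposure with 20 nM CPT in Tdp1-knockout DT40 cells stably expressing hTDP1, seeded 400/well; qHTS titration format.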
* = called active by the depositor; [ ] = another dose, or the depositor's remark. Only some compounds are listed: those with a hit (about 19% of all), similar ones and a draw of the others. Unless noted, the call rests on the fitted dose curve; in most records, active means well fitted curve in the direction sought with a large enough effect; inconclusive means small, poorly fitted or top-dose-only effect, or another doubt; inactive means no such curve, though single readings can be large; an effect the other way counts as inactive or inconclusive.

What do the screens show for `CC(=O)C(Sc1nnnn1-c1ccc(O)cc1)c1ccccc1` (stereo not drawn)?
HepG2 tox: -42.9%; TDP1 cell noCPT: -0.2%; TGFb SMAD3 inh: -9.7%; ASM inhibitor: -0.4%; IL-1B inflam inh: 0.0; DT40 TDP1 CPT: -24.2%

What do the screens show for `Cc1nc2cc(-c3ccccc3)nn2c(C)c1CCC(=O)NCCc1ccccc1`?
HepG2 tox: -23.2%; TDP1 cell noCPT: inconclusive; TGFb SMAD3 inh: inconclusive; DT40 TDP1 CPT: 16.4µM*

How did Cc1cc(S(=O)(=O)N2CCCC2)ccc1OCC(=O)NC1CCCC1 do in these assays?
HepG2 tox: -2.9%; TDP1 cell noCPT: -21.9%; TGFb SMAD3 inh: 10.1%; ASM inhibitor: -0.8%; IL-1B inflam inh: 13.9; DT40 TDP1 CPT: 0.7%

Results for Clc1ccc(Nc2ccccc2)nn1 ?
HepG2 tox: 1.0%; TDP1 cell noCPT: 3.3%; TGFb SMAD3 inh: 6.3%; ASM inhibitor: -3.1%; IL-1B inflam inh: -9.7; DT40 TDP1 CPT: -6.7%

How did Cc1cccc2c1c1ccc3c(c1n2C)C(=O)C=CC3=O do in these assays?
HepG2 tox: -37.1%; TDP1 cell noCPT: 0.411µM*; TGFb SMAD3 inh: 15.8µM*; ASM inhibitor: -8.5%; IL-1B inflam inh: 9.9; DT40 TDP1 CPT: 0.461µM*

How did O=C(CN1CCN(C(=O)CCC(=O)N2CCC(c3ccccc3)=N2)CC1)Nc1cccc(F)c1 do in these assays?
HepG2 tox: 10.7%; TDP1 cell noCPT: 16.4µM*; TGFb SMAD3 inh: -1.7%; IL-1B inflam inh: inconclusive; DT40 TDP1 CPT: 16.4µM*

How did CCCCC(=O)N(C)c1c(CC)nc2c(OCCOC)cccn12 do in these assays?
HepG2 tox: -12.9%; TDP1 cell noCPT: -0.5%; TGFb SMAD3 inh: inconclusive; IL-1B inflam inh: -2.5; DT40 TDP1 CPT: -13.7%

What do the screens show for `COC(=O)c1ccc(C)c(NC(=O)CCn2[nH]c(=O)ccc2=O)c1`?
HepG2 tox: -9.5%; TDP1 cell noCPT: -4.0%; TGFb SMAD3 inh: 2.7%; ASM inhibitor: 3.2%; IL-1B inflam inh: 11.4; DT40 TDP1 CPT: -13.0%

How did CCCCc1ccc(-c2csc(/C(C#N)=C/c3ccco3)n2)cc1 do in these assays?
HepG2 tox: -3.4%; TDP1 cell noCPT: -4.8%; TGFb SMAD3 inh: 8.8%; ASM inhibitor: -7.4%; IL-1B inflam inh: -11.9; DT40 TDP1 CPT: 3.0%

Results for Cc1ccc(Cl)cc1NC(=O)CCS(=O)(=O)c1cccc2nonc12 ?
HepG2 tox: -24.5%; TDP1 cell noCPT: inconclusive; TGFb SMAD3 inh: -21.7%; ASM inhibitor: -8.3%; IL-1B inflam inh: -2.3; DT40 TDP1 CPT: 14.6µM*

Results for COc1ccc(-c2ccc(OC)c(C3C4C=CCC(C)C4C(=O)N3Cc3ccccc3)c2)cc1OC (stereo not drawn) ?
HepG2 tox: 23.9%; TGFb SMAD3 inh: -6.9%

What do the screens show for `Cc1nc2ccn(Cc3cccs3)c(=O)c2cc1C(=O)NCc1ccccc1`?
HepG2 tox: -26.6%; TDP1 cell noCPT: -17.8%; TGFb SMAD3 inh: -43.8%; DT40 TDP1 CPT: -11.0%

What do the screens show for `CC(C)CN(C)Cc1c(C(=O)N2CCc3ccccc3C2)nc2ccc(Cl)cn12`?
HepG2 tox: 0.9%; TDP1 cell noCPT: 20.6µM*; TGFb SMAD3 inh: -11.4%; ASM inhibitor: -0.7%; IL-1B inflam inh: -82.8*; DT40 TDP1 CPT: 18.4µM*

What do the screens show for `O=C(Nc1ccccc1)C1=C[C@H](c2coc3ccccc3c2=O)C[C@H](OCc2ccc(CO)cc2)O1`?
HepG2 tox: -8.5%; TDP1 cell noCPT: inconclusive; TGFb SMAD3 inh: 0.0%; ASM inhibitor: -10.8%; IL-1B inflam inh: inconclusive; DT40 TDP1 CPT: inconclusive

What do the screens show for `COC(=O)[C@]1(C)N[C@H](CN(C)S(=O)(=O)c2ccc(OC(F)(F)F)cc2)[C@@H]2C(=O)N(Cc3ccccc3)C(=O)[C@@H]21`?
HepG2 tox: 0.2%; TDP1 cell noCPT: -15.8%; TGFb SMAD3 inh: -26.5%; ASM inhibitor: -1.0%; IL-1B inflam inh: -1.3; DT40 TDP1 CPT: -7.3%

Results for Cc1ccc(NC(=O)CSCC(=O)Nc2cccc(S(=O)(=O)N3CCCCCC3)c2)cc1 ?
HepG2 tox: -15.1%; TDP1 cell noCPT: inconclusive; TGFb SMAD3 inh: inconclusive; ASM inhibitor: -7.5%; IL-1B inflam inh: -21.1; DT40 TDP1 CPT: 20.6µM*

What do the screens show for `Cc1cc(C(=O)CSc2nnc(C3CC3)n2C2CC2)c(C)n1C(C)C`?
HepG2 tox: 3.9%; TDP1 cell noCPT: 1.3%; TGFb SMAD3 inh: 9.7%; ASM inhibitor: 6.0%; IL-1B inflam inh: -29.8; DT40 TDP1 CPT: -4.5%

Results for CCCCn1c(N)c(N(CC)C(=O)c2ccccc2F)c(=O)[nH]c1=O ?
HepG2 tox: 8.9%; TDP1 cell noCPT: 0.4%; TGFb SMAD3 inh: 0.0%; ASM inhibitor: -14.1%; IL-1B inflam inh: 5.5; DT40 TDP1 CPT: 6.8%

Results for CCn1c(SCC(=O)N2CCCc3ccccc32)nc2c(c1=O)SC(C)C2 (stereo not drawn) ?
HepG2 tox: -12.8%; TDP1 cell noCPT: inconclusive; TGFb SMAD3 inh: 0.5%; ASM inhibitor: 0.9%; IL-1B inflam inh: 13.9; DT40 TDP1 CPT: 16.4µM*

How did COc1ccc(CN=C(N)N=C(N)N)cc1Cl do in these assays?
HepG2 tox: 0.0%; TDP1 cell noCPT: 20.6µM*; TGFb SMAD3 inh: 0.0%; ASM inhibitor: 2.2%; IL-1B inflam inh: 4.9; DT40 TDP1 CPT: inconclusive

How did CN1/C(=C/C=C/c2n(C)c3cc([N+](=O)[O-])c([N+](=O)[O-])cc3[n+]2C)C(C)(C)c2ccccc21 do in these assays?
HepG2 tox: -44.3%; TDP1 cell noCPT: 3.66µM*; TGFb SMAD3 inh: inconclusive; IL-1B inflam inh: -52.2*; DT40 TDP1 CPT: inconclusive

What do the screens show for `O=C1CSC2(C(=O)N(Cc3ccccc3F)c3ccccc32)N1c1cccc(C(F)(F)F)c1` (stereo not drawn)?
HepG2 tox: -11.2%; TGFb SMAD3 inh: 11.2µM*

What do the screens show for `COC(=O)N1CCCCC1c1cc(C(=O)Nc2ccc3c(c2)OCO3)no1` (stereo not drawn)?
HepG2 tox: -1.6%; TDP1 cell noCPT: -25.4%; TGFb SMAD3 inh: 19.2%; IL-1B inflam inh: -0.3; DT40 TDP1 CPT: -0.5%

What do the screens show for `Cc1cc(C)nc(Nc2nc(C(N)Cc3ccc(Cl)cc3)cs2)n1` (stereo not drawn)?
HepG2 tox: -95.2%; TDP1 cell noCPT: 18.4µM*; TGFb SMAD3 inh: 15.8µM*; IL-1B inflam inh: inconclusive; DT40 TDP1 CPT: 18.4µM*

How did COc1ccccc1C(=O)Nc1cc2c(cc1N1CCCCC1)n(C)c(=O)n2C do in these assays?
HepG2 tox: -10.7%; TDP1 cell noCPT: 13µM*; TGFb SMAD3 inh: -19.2%; DT40 TDP1 CPT: 5.8µM*

Source: PubChem
